# Assay results as given in PubChem BioAssay (NCATS).
# Values joined by “and” are separate entries in the source; they are usually repeats but may differ in a detail not shown here. Identical values can stand only once. Inconclusive results are not listed. Active and inactive are the calls of the source. The call rests on the fitted dose curve; in most records, active means well fitted cell-killing curve with a large enough effect; inconclusive means small, poorly fitted or top-dose-only effect, or effect the other way; inactive means no such curve, though single readings can be large or run the other way.
# Assay: Viability qHTS for spleen associated tyrosine kinase inhibitor (SYKi) drug resistant MV4-11 cells (AID 1963824); further: nearly all actives have a fitted effect of over 35% in size
# Conditions: SYKi-resistant MV4-11 viability, CellTiter-Glo, 72 h; series mostly up to 45 µM
# Outline: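 CellTiter-Glo luminescence, read 10 min after reagent addition, reports viability after a 72 hr compound exposure. Cells are an MV4-11 line made resistant to SYK inhibition, seeded at 500 per well onto compound-containing plates.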
# Potency means the concentration at half of the fitted maximal effect.
SMILES,"viability, % of control",Potency
CC(=O)O[C@@H]1[C@H](O[C@@H]2OC[C@](O)(CO)[C@H]2O)[C@@H](O[C@@H]2O[C@@H](C)[C@H](O)[C@@H](O)[C@H]2O)[C@H](OC(=O)[C@]23CCC(C)(C)C[C@H]2C2=CCC4[C@@]5(C)C[C@H](O)[C@H](O[C@@H]6O[C@H](C(=O)O)[C@@H](O)[C@H](O)[C@H]6O)[C@@](C)(C(=O)O)C5CC[C@@]4(C)[C@]2(C)CC3)O[C@@H]1C (stereo not given in full),107% [at 9.25 µM] (inactive),
COC(=O)C1=CO[C@@H](O[C@@H]2O[C@H](CO)[C@@H](O)[C@H](O)[C@H]2O)[C@@H]2[C@@](C)(O)[C@@H](O)C[C@]12O,,inactive
CNC(=O)c1ccc(-c2cnc3cnc(C(=O)N(C)c4ccc(Cl)cc4)cn23)cc1,,18.4 µM (active)
COc1cccc2c1CCC[C@H]2CN(C)CCc1ccc2ccoc2c1,,23.1 µM (active)
CC(C)S(=O)(=O)NC[C@H](C)c1ccc(-c2ccc(CCNS(C)(=O)=O)cc2)cc1,,2.31 µM (active)
C[C@@H]1O[C@@H](O[C@H]2[C@H](OC(=O)[C@]34CCC(C)(C)C[C@H]3C3=CCC5[C@@]6(C)C[C@H](O)[C@H](O[C@@H]7O[C@H](CO)[C@@H](O[C@@H]8O[C@H](CO)[C@@H](O)[C@H](O)[C@H]8O)[C@H](O)[C@H]7O)[C@@](C)(CO)C6[C@H](O)C[C@@]5(C)[C@]3(C)C[C@H]4O)OC[C@H](O)[C@@H]2O)[C@H](O)[C@H](O)[C@H]1O[C@@H]1OC[C@@H](O)[C@H](O[C@@H]2OC[C@](O)(CO)[C@H]2O)[C@H]1O (stereo not given in full),108% [at 9.25 µM] (inactive),
CC1=C(C)C(=O)OC(C(C)C2C(O)CC3C4C5OC5C5(O)CC(OC6OC(CO)C(OC7OC(C)C(O)C(O)C7O)C(O)C6O)CC(O)C5(C)C4CCC32C)C1 (stereo not given),,inactive
CC[C@H]1OC(=O)[C@H](C)[C@@H](O[C@H]2C[C@@](C)(OC)[C@@H](O)[C@H](C)O2)[C@H](C)[C@@H](O[C@@H]2O[C@H](C)C[C@H](N(C)C)[C@H]2O)[C@@](C)(O)C[C@@H](C)[C@@H]2N[C@@H](COCCOC)OC([C@H]2C)[C@]1(C)O,,inactive
Cc1cnc(-c2ccccc2C(C)C)nc1NCc1ccc(-n2ccnn2)cc1,,16.4 µM (active) and 14.8 µM (active)
Cc1cc(F)c(Nc2ncnc3cc(OCc4ccccc4)ccc23)cc1O,,14.6 µM (active)
CC(C)C1=CC2=CCC3[C@](C)(CCC[C@@]3(C)C(=O)O)C2CC1O (stereo not given in full),,inactive
CNc1cc(OC)c(C(=O)N[C@@H]2CCN(Cc3ccccc3)[C@@H]2C)cc1Cl,,14.6 µM (active)
C/C=C(\C)C(=O)OC1C(C)C2(O)C(C=C(CO)CC3(O)C(=O)C(C)=CC32)C2C(C)(C)C12OC(C)=O (stereo not given),,0.112 µM (active)
C/C=C(\C)C(=O)OC1C(C)C2(O)C3C=C(C)C(=O)C3CC(CO)=CC2C2C(C)(C)C12OC(C)=O (stereo not given),,inactive
O=C(/C=C/c1cccnc1)c1ccncc1,,6.51 µM (active)
CS(=O)(=O)c1ccc([C@H](CC2CCCC2)C(=O)Nc2nccs2)cc1,,13 µM (active)
C/C=C(\C)C(=O)OCC1OC(OCC2OC(OC3(CO)OC(CO)C(O)C3O)C(O)C(O)C2O)C(O)C(O)C1O (stereo not given),,inactive
CO[C@H]1C[C@@H]2CC[C@@H](C)[C@@](O)(O2)C(=O)C(=O)N2CCCC[C@H]2C(=O)O[C@H]([C@H](C)C[C@@H]2CC[C@@H](OCCO)[C@H](OC)C2)CC(=O)[C@H](C)/C=C(/C)[C@@H](O)[C@@H](OC)C(=O)[C@H](C)C[C@H](C)/C=C\C=CC=C1C,,11.8 µM (active)
CC1=C(CCC(C)O[C@@H]2O[C@H](CO)[C@@H](O)[C@H](O)[C@H]2O)C(C)(C)CCC1=O (stereo not given in full),,inactive
O=C1CCCC2=C1C(c1ccncc1Br)N=C(Nc1nc3ccccc3o1)N2 (stereo not given),,18.4 µM (active)
CC(C)n1nc(C#Cc2ccccc2)c2c(N)ncnc21,,8.2 µM (active)
C[C@@H]1C[C@@H]([C@@H](O)C(C)(C)O)O[C@H]2C[C@@]3(C)C(=C12)C[C@H](O)[C@H]1[C@@]2(C)CCC(=O)C(C)(C)C2CC[C@@]13C (stereo not given in full),,1.26 µM (active)
C=C1C2=CC(O)C(C)C1(C)CC/C(C)=C/CCC1(C)OC1C2=O (stereo not given),,10.1 µM (active)
CCOC(=O)COc1ccc2c(c1)C[C@@H](NC[C@H](O)c1cccc(Cl)c1)CC2,,8.2 µM (active)
CC(=O)N[C@@H](C(=O)O[C@H]1CCC(C)(C)[C@@H]2CCC3=C(COC3=O)[C@@]12C)C(C)C,,inactive
